Bioassay records deposited in PubChem by several laboratories.
The list is not random: actives were taken first. Their share in the collection is about 2.3%.
aSyn UTR inh = MLPCN primary screen, SNCA 5' untranslated region | alpha-synuclein 5'UTR reporter, inhibitor activity | inhibition, % (tested at 7.5 µM) | 300,000 compounds, 0.82% hits | AID 1813, 2009; in the data active = inhibition above about 60%; inconclusive = no clear call, values can overlap the other calls;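 also: H4 neuroglioblastoma cells stably carrying SNCA 5'UTR luciferase fusion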
697 NFkB inh = inhibitors of PMA/ionomycin-induced NF-kB reporter, 697 cells, primary screen, B-cell NF-kB inhibitor project, cell-based, luminescence, uHTS; inhibition, % at 4 µM; 330,000 compounds, 0.33% hits; 697 B-cell NF-kB luciferase reporter, 16 h; in the data active = inhibition above about 35%
Gli-Sufu block = Gli-Sufu pathway antagonists, primary screen, luciferase luminescence, Sufu-KO-LIGHT cells, uHTS. Sufu-KO-LIGHT fibroblasts, Gli luciferase reporter luminescence. inhibition, % at 5 µM. 340,000 compounds, 0.74% hits;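 active = inhibition above about 55%, limit read from the data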
Shn3 3UTR inh = reduction of Shn3 3'UTR firefly luciferase signal, primary screen, Schnurri-3 inhibitor project, cell-based, Clone20 osteoblasts, set 2 | Clone20 osteoblast Shn3 3'UTR firefly luciferase, 24 h | inhibition, % at 12.5 µM | 360,000 compounds, 0.52% hits | AID 588674, 2011;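 active = mean inhibition of at least 75% with every replicate also reaching 75%; inconclusive = mean inhibition at least 75% but some replicate below; inactive = mean inhibition below 75%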
Jurkat NFkB inh = inhibitors of induced NF-kB luciferase reporter, primary screen, TCR NF-kB activation inhibitor project, cell-based, luminescence, uHTS. Jurkat, PMA/ionomycin-induced NF-kB luciferase reporter. inhibition, % at 4 µM. 330,000 compounds, 0.53% hits. AID 435003, 2010; in the data active = inhibition above about 50%
TAG inh = inhibitors of triacylglycerol accumulation, primary screen, cell-based, uHTS, fluorescence, H9c2 | inhibition, % at 12.5 µM | AID 651582, 2012 | H9c2 cells, Nile Red lipid (TAG) fluorescence; cells loaded with 200 µM oleic acid | 230,000 compounds, 0.66% hits;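 active = pattern-corrected inhibition of lipid staining of at least 50% with the nuclear-stain viability signal not falling by more than 50%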
Gli-Sufu confirm = Gli-SUFU pathway antagonists, confirmation, single concentration, luciferase luminescence, Sufu-KO-LIGHT cells. shares compounds with Gli-Sufu block. Gli luciferase reporter. inhibition, % at 5 µM. 2,500 compounds, 40% hits;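 active = mean inhibition at 5 µM reaching about 45%, limit read from the data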
SufuKO cytotox = cytotoxicity in Sufu-KO-LIGHT cells, confirmation, cytotoxicity control for Gli-SUFU antagonist project, cell-based, ATP luminescence, single concentration; shares compounds with Gli-Sufu block; cytotoxicity, % at 5 µM; 2,500 compounds, 32% hits; AID 651994, 2013;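 active = mean cytotoxicity at 5 µM above about 25%, limit read from the data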;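 also: cells exposed to compound overnight for roughly 16 to 18 hours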
Wnt3a cs = Wnt3a reporter signal inhibition, confirmation, counter-screen for Gli-SUFU antagonist project, Wnt-LIGHT cells, luminescence, single concentration. shares compounds with Gli-Sufu block. Wnt3a-driven luciferase reporter. inhibition, % at 6.25 µM. 2,500 compounds, 20% hits;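 active = mean inhibition above about 25%, limit read from the data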
H9c2 TAG conf = triacylglycerol accumulation inhibitors, retest, confirmation, cell-based, single concentration, Nile Red fluorescence, H9c2. shares compounds with TAG inh. H9c2 lipid accumulation; cells loaded with 200 µM oleic acid. inhibition, % at 12.5 µM. 990 compounds, 71% hits;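 active = mean inhibition across replicates of 40% or more; inactive = mean inhibition below 40%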
Large screens that a line does not name were inactive (follow-up assays come after a bar, where shown).

CCOC(=O)c1c(C)[nH]c(C(=O)OCC(=O)NCCc2ccc(OCC)c(OCC)c2)c1C	aSyn UTR inh inconclusive, TAG inh 56.7 | H9c2 TAG conf 63.1
Cn1c(N)c(C(=O)COC(=O)c2ccc([N+](=O)[O-])o2)c(=O)n(C)c1=O	TAG inh 87.8 | H9c2 TAG conf 100.6
O=C(COC(=O)c1cc(Cl)nc2ccccc12)c1ccc(Cl)cc1	none (no result: TAG inh) | Gli-Sufu confirm inactive | SufuKO cytotox inactive | Wnt3a cs inactive
COc1ccc(C2N(c3cc(Cl)ccc3OC)C(=O)C3CCCN32)cc1 (stereo not drawn)	none (no result: TAG inh)
O=C(NCCOC(=O)c1ccccc1)c1ccccc1	none (no result: aSyn UTR inh)
COc1ccc(Cc2n[nH]c(=S)o2)cc1	TAG inh 55.5 | Gli-Sufu confirm inactive | SufuKO cytotox inactive | Wnt3a cs inactive | H9c2 TAG conf inactive
Cc1cc(-n2c(C)cc(C(=O)CSc3nc4ccccc4c(=O)n3Cc3ccco3)c2C)no1	TAG inh 55.3 | H9c2 TAG conf inactive
O=C(O)c1cccc(NC2=C(Cl)C(=O)c3ccccc3C2=O)c1	none (no result: 697 NFkB inh, Jurkat NFkB inh)
CCC1(O)CC2CN(CCc3c([nH]c4ccccc34)C(C(=O)OC)(c3cc4c(cc3OC)N(C=O)C3C(O)(C(=O)OC)C(OC(C)=O)C5(CC)C=CCN6CCC43C65)C2)C1 (stereo not drawn)	TAG inh 51.6 (no result: aSyn UTR inh, 697 NFkB inh, Jurkat NFkB inh) | Gli-Sufu confirm 63.1 | SufuKO cytotox 64.6 | Wnt3a cs inactive | H9c2 TAG conf 56.9
CCC1([N+](=O)[O-])COC(C=Cc2ccccc2)OC1 (stereo not drawn)	none (no result: aSyn UTR inh, 697 NFkB inh, Jurkat NFkB inh)
c1cc2c(cc1Oc1nc(N3CCOCC3)nc(N3CCOCC3)n1)OCO2	TAG inh 59.2 | H9c2 TAG conf inactive
O=C(CCCN1C(=O)/C(=C\c2ccccc2)SC1=S)Nc1ccc(O)cc1	none (no result: TAG inh)
O=C(CN(Cc1ccco1)C(=O)c1cccc(Cl)c1)Nc1c(Cl)cc(Cl)cc1Cl	TAG inh 53.3 | H9c2 TAG conf inactive
Cc1ccc(CCCNC(=O)C2CCC(=O)N(Cc3cccc(F)c3)C2)cc1 (stereo not drawn)	none (no result: TAG inh)
CC1(C(=O)NCc2ccco2)Cc2c(-c3cccc(C(F)(F)F)c3)ccnc2O1 (stereo not drawn)	TAG inh 54.3 (no result: aSyn UTR inh, 697 NFkB inh, Gli-Sufu block, Jurkat NFkB inh) | H9c2 TAG conf 46.0
COc1ccc(NC(=O)Cn2c(=O)n(-c3ccc(CC(=O)NCc4ccco4)cc3)c(=O)c3ccccc32)cc1	TAG inh 65.3 | H9c2 TAG conf 53.8
CN1CCN(c2ccc(Cl)cc2NC(=O)c2ccc(S(=O)(=O)N(C)C)cc2)CC1	TAG inh 51.8 | H9c2 TAG conf inactive
O=C(C1CCC(C(=O)N2CCc3ccccc32)CC1)N1CCc2ccccc21 (stereo not drawn)	none
Cc1cc(C(F)(F)F)c2c(N)c(C(=O)Nc3cc(C)on3)sc2n1	none
NS(=O)(=O)c1ccc(CCNCc2ccccc2OCc2ccc(Cl)cc2)cc1	none (no result: TAG inh) | Gli-Sufu confirm inactive | SufuKO cytotox inactive | Wnt3a cs inactive
CN(C)c1ccc(NC(=O)Nc2nc(C(N)C3CCCCC3)cs2)cc1 (stereo not drawn)	TAG inh 74.4 (no result: aSyn UTR inh, 697 NFkB inh, Gli-Sufu block, Jurkat NFkB inh) | H9c2 TAG conf 55.6
CC(C)Cc1nc2sc3c(NCc4ccco4)ncnc3c2c2c1COC(C)(C)C2	TAG inh 53.6 | H9c2 TAG conf 47.1
Cn1cnnc1SCc1ccc(C(=O)N=Nc2c(O)n(Cc3ccc(Cl)cc3)c3ccccc23)cc1	none (no result: TAG inh) | Gli-Sufu confirm inactive | SufuKO cytotox inactive | Wnt3a cs inactive
CC1(C(=O)NCc2ccccc2)Cc2c(-c3cccc(C(N)=O)c3)ccnc2O1 (stereo not drawn)	TAG inh 54.7 (no result: aSyn UTR inh, 697 NFkB inh, Gli-Sufu block, Jurkat NFkB inh) | H9c2 TAG conf 60.4
CC(C)c1ccc(NC(=O)Nc2nc(C(N)C3CCCCC3)cs2)cc1 (stereo not drawn)	Shn3 3UTR inh 97.4, TAG inh 129.7 (no result: aSyn UTR inh, 697 NFkB inh, Gli-Sufu block, Jurkat NFkB inh) | H9c2 TAG conf 132.7
CC(C)(C)c1ccc(Oc2ccc(NC(=O)c3ccccc3C(=O)O)cn2)cc1	aSyn UTR inh 85.7, TAG inh 61.7 | H9c2 TAG conf inactive
Cc1cc(C(=O)CSc2nnc(NCc3ccccc3)s2)c(C)n1C	TAG inh 51.3 | H9c2 TAG conf inactive
CCOc1ccc(OCC)c(NC(=O)CN(c2ccc(OC)cc2)S(=O)(=O)c2c(C)noc2C)c1	none (no result: TAG inh)
COc1ccc(C(=O)Nc2ccc(-c3nnn(CC(=O)NCc4ccco4)n3)cc2)cc1	TAG inh 52.8 | H9c2 TAG conf inactive
NNC(=O)CCN1CCCCC1	TAG inh 82.8 | H9c2 TAG conf inactive
NC(=O)c1cccc(-c2ccnc3c2CC(C(=O)NCc2ccccc2)O3)c1 (stereo not drawn)	TAG inh 50.2 (no result: aSyn UTR inh, 697 NFkB inh, Gli-Sufu block, Jurkat NFkB inh) | H9c2 TAG conf 53.5
COc1ccc(-c2cc(C(F)(F)F)n3ncc(C(=O)N4CCCCC4c4cccnc4)c3n2)cc1 (stereo not drawn)	none | Gli-Sufu confirm inactive | SufuKO cytotox inactive | Wnt3a cs inactive
CCOc1ccc(OCC)c(NC(=O)CN(c2ccc(C)cc2)S(=O)(=O)c2c(C)noc2C)c1	TAG inh 52.8 | H9c2 TAG conf 46.4
COc1ccccc1[C@H]1C(c2cccc(C)c2)=NN(c2ccccc2)[C@@H]1CO	TAG inh 72.2 (no result: aSyn UTR inh, Jurkat NFkB inh) | H9c2 TAG conf inactive
CCc1nc2ccc(C(=O)NCc3ccc4c(c3)OCO4)cn2c1N(CCC(C)C)CCN(C)C	TAG inh 72.9 (no result: aSyn UTR inh, 697 NFkB inh, Gli-Sufu block, Jurkat NFkB inh) | H9c2 TAG conf inactive
c1ccc2c(c1)cnc1ccccc12	none
NC(c1csc(Nc2ccc(C(=O)c3ccccc3)cc2)n1)C1CCCCC1 (stereo not drawn)	TAG inh 56.8 (no result: aSyn UTR inh, 697 NFkB inh, Gli-Sufu block, Jurkat NFkB inh) | H9c2 TAG conf inactive
N#CC(C#N)=C1C=C2C=C(N3CCOCC3)CCC2CC1 (stereo not drawn)	none (no result: 697 NFkB inh, Jurkat NFkB inh)
O=C(N/N=C/c1ccc(Cl)cc1)c1n[nH]c2c1CCCC2	TAG inh 58.8 | H9c2 TAG conf inactive
CCOC(=O)c1c(N)sc(C(O)(C(F)(F)F)C(F)(F)F)c1-c1ccc(F)cc1	none | Gli-Sufu confirm inactive | SufuKO cytotox inactive | Wnt3a cs inactive
COc1cc(C=NNc2ccccc2)ccc1OC(=O)c1ccccc1	none (no result: aSyn UTR inh, 697 NFkB inh, Gli-Sufu block, Jurkat NFkB inh)
O=C(Nc1ccccc1)c1nc[nH]c1C(=O)NCCCCNC(=O)c1[nH]cnc1C(=O)Nc1ccccc1	none (no result: aSyn UTR inh)
CCNC(=S)N1C2CCC1CC(NC(=O)Nc1ccc(C(=O)OCC)cc1)C2 (stereo not drawn)	none
